# Assays:
# Details in all cases: concentration: 1 μM, replicates: in singlicate; n = 1
# TNNI3K = test system: TNNI3K
# TRKA = test system: T1, TRKA
# T1 construct: gene NTRK1
# TRKB = test system: TRKB
# TRKC = test system: T2, TRKC
# T2 construct: gene NTRK3
# TRPM6 = test system: TRPM6
# TSSK1B = test system: TSSK1B
# TSSK3 = test system: TSSK3
# TTK = test system: TTK
# TXK = test system: TXK
# [1] = test system: TYK2(JH1domain-catalytic)
# [2] = test system: TYK2(JH2domain-pseudokinase)
# TYRO3 = test system: TYRO3
# ULK1 = test system: ULK1
# ULK2 = test system: ULK2
# ULK3 = test system: ULK3
# VEGFR2 = test system: T3, VEGFR2
# T3 construct: gene KDR
# VPS34 = test system: T4, VPS34
# T4 construct: gene PIK3C3
# VRK2 = test system: VRK2
# WEE1 = test system: WEE1
# WEE2 = test system: WEE2
# 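Note: KINOMEscan kinase panel screen.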
Structure (SMILES),%Inh (TNNI3K),%Inh (TRKA),%Inh (TRKB),%Inh (TRKC),%Inh (TRPM6),%Inh (TSSK1B),%Inh (TSSK3),%Inh (TTK),%Inh (TXK),%Inh [1],%Inh [2],%Inh (TYRO3),%Inh (ULK1),%Inh (ULK2),%Inh (ULK3),%Inh (VEGFR2),%Inh (VPS34),%Inh (VRK2),%Inh (WEE1),%Inh (WEE2)
O=C(Nc1n[nH]c2nc(-c3ccccc3O)ccc12)C1CC1 [SB-711880],0%,49%,17%,16%,0%,0%,0%,18%,0%,0%,6%,0%,0%,0%,16%,0%,0%,0%,0%,79%
Cc1ccc(NC(=O)c2ccc(Cl)c(Cl)c2)cc1-c1ccc(C(=O)Nc2ccncc2)cc1 [GSK1398460],60%,0%,0%,0%,14%,20%,48%,15%,0%,0%,0%,10%,15%,0%,6%,6%,0%,0%,11%,6%
COc1cc(Nc2nccc(N3CCC(NC(=O)Nc4ccc5c(c4)OCO5)C3)n2)cc(OC)c1OC (centres unmarked) [GSK1379766],0%,57%,43%,73%,47%,8%,9%,0%,38%,38%,52%,0%,14%,14%,86%,7%,0%,0%,0%,0%
Cc1nn2c(=O)cc(N3CCO[C@H](C)C3)nc2n1Cc1cccc(Cl)c1Cl [GSK2373693],60%,0%,7%,0%,0%,21%,5%,0%,0%,17%,18%,15%,78%,0%,14%,0%,96.5%,0%,0%,0%
O=C(Nc1n[nH]c2cc(-c3cccs3)ccc12)C1CC1 [SB-731284],0%,3%,0%,3%,39%,0%,7%,10%,0%,28%,63%,0%,39%,15%,7%,57%,16%,0%,0%,0%
Cl.Cl.NCC(NC(=O)c1cc(-c2cccnc2)c(-c2ccnc3[nH]ccc23)s1)c1ccccc1 (centres unmarked) [GSK1323434],26%,31%,40%,48%,34%,14%,19%,4%,0%,28%,37%,0%,4%,0%,0%,0%,45%,15%,8%,13%
CN(c1ccc2c(c1)nc(NCc1ccccc1)n2C)c1ccnc(Nc2ccc(CS(C)(=O)=O)cc2)n1.Cl [GW811603],0%,78%,77%,55%,0%,0%,37%,16%,78%,40%,0%,0%,0%,16%,9%,99.5%,40%,100%,0%,29%
CN(c1ccc(NC(=O)N2CCN(CCCN3CCOCC3)CC2)cc1)c1ccnc(Nc2ccc(CS(C)(=O)=O)cc2)n1.Cl [GW830899],5%,0%,0%,0%,0%,3%,0%,26%,38%,31%,22%,8%,0%,0%,0%,52%,0%,0%,3%,79%
Cc1ccc(O)cc1Nc1ccnc2cc(-c3ccc(CN4CCCCC4)o3)ccc12 [GW557777],20%,42%,0%,0%,0%,0%,0%,0%,98.3%,63%,0%,59%,0%,0%,0%,93.6%,0%,0%,5%,0%
Cc1ccccc1CC(=O)N1CCc2cc(-c3cn(C)c4ncnc(N)c34)ccc21 [GSK2603346],0%,39%,14%,21%,40%,0%,26%,0%,0%,0%,40%,0%,16%,0%,19%,69%,2%,0%,0%,17%
CC(=O)Nc1cn2nc(Oc3cccc(NC(=O)c4cccc(C(F)(F)F)c4)c3)ccc2n1,97%,0%,0%,0%,0%,8%,0%,29%,61%,0%,0%,33%,0%,0%,0%,99.4%,24%,8%,21%,0%
COC(=O)Nc1nc2ccc(Oc3ccc(CC(=O)Nc4cc(C(F)(F)F)ccc4F)cc3)cc2[nH]1 [GW680903],70%,0%,37%,49%,16%,0%,24%,0%,8%,23%,24%,0%,0%,0%,0%,63%,0%,13%,1%,0%
Cc1ccc(NC(=O)c2cccc(N3CCCCC3)c2)cc1-c1ccc(C(=O)NCC2CC2)cc1 [GSK1917008],28%,0%,0%,0%,23%,28%,10%,11%,7%,16%,0%,0%,37%,13%,18%,6%,0%,0%,0%,18%
COc1cccc(C2=C(Nc3cccc(O)c3)C(=O)NC2=O)c1 [SB-390771],21%,0%,0%,46%,4%,27%,9%,10%,11%,21%,25%,0%,17%,0%,23%,3%,0%,10%,20%,12%
Cc1cccc(Nc2nc(NCCN)ncc2C(N)=O)c1 [GSK1292139],0%,72%,57%,43%,44%,38%,55%,36%,11%,44%,95.8%,0%,64%,78%,41%,3%,0%,18%,0%,26%
Nc1cccc(-c2ccc3c(N)n[nH]c3c2)c1 [GSK2193613],0%,35%,40%,19%,0%,0%,8%,21%,3%,13%,0%,0%,6%,0%,3%,0%,21%,30%,5%,10%
CCn1cnc2c(NCc3ccccc3)ncnc21 [SKF-96418],0%,0%,0%,11%,15%,0%,0%,16%,2%,0%,30%,0%,0%,38%,0%,0%,33%,16%,0%,0%

Structure (SMILES),%Inh (TNNI3K),%Inh (TRKA),%Inh (TRKB),%Inh (TRKC),%Inh (TRPM6),%Inh (TSSK1B),%Inh (TSSK3),%Inh (TTK),%Inh (TXK),%Inh [1],%Inh [2],%Inh (TYRO3),%Inh (ULK1),%Inh (ULK2),%Inh (ULK3),%Inh (VEGFR2),%Inh (VPS34),%Inh (VRK2),%Inh (WEE1),%Inh (WEE2)
CN(c1ccc(NC(=O)Nc2cccc(Cl)c2)cc1)c1ccnc(N)n1.Cl [GW830707],19%,57%,45%,89%,0%,3%,0%,0%,0%,0%,0%,0%,5%,17%,0%,97.4%,0%,0%,4%,0%
Cn1cc(-c2ccc3c(c2)CCN3C(=O)Cc2cc(F)cc(C(F)(F)F)c2)c2c(N)ncnc21 [GSK2635225],47%,49%,49%,69%,36%,0%,15%,26%,0%,0%,1%,0%,0%,0%,0%,22%,3%,0%,0%,0%
CC(C)(C)c1ccc(C(=O)Nc2cn3cc(-n4ccnc4)ccc3n2)cc1,2%,0%,0%,0%,0%,0%,0%,1%,0%,22%,11%,0%,0%,14%,10%,0%,39%,0%,0%,36%
COc1cccc(CC(=O)N2CCc3cc(-c4cn(C)c5ncnc(N)c45)ccc32)c1 [GSK2608899],0%,75%,28%,52%,0%,29%,30%,0%,0%,0%,39%,0%,5%,5%,17%,64%,0%,0%,0%,0%
CN(C)CCNS(=O)(=O)c1ccc(-c2ccnc3[nH]ccc23)cc1 [GSK977620],3%,93.4%,63%,54%,0%,58%,15%,50%,91%,46%,26%,3%,73%,0%,27%,0%,57%,0%,35%,0%
COC(=O)Nc1nc2ccc(Oc3ccc(NC(=O)Nc4cc(C(F)(F)F)ccc4F)cc3)cc2[nH]1.Cl [GW654607],92.4%,100%,94.8%,98.9%,26%,100%,6%,17%,0%,8%,1%,66%,15%,0%,58%,92.3%,0%,0%,31%,0%
O=C(Nc1c(F)cccc1F)c1cc(C(=O)c2ccccc2F)c[nH]1 [GSK1326180],0%,27%,0%,12%,0%,0%,24%,6%,0%,0%,0%,0%,15%,0%,2%,0%,5%,0%,2%,6%
COc1cccc(-c2nc(-c3ccccc3)[nH]c2-c2ccncc2)c1 [SB-610250],0%,0%,0%,22%,10%,10%,4%,16%,14%,18%,93.1%,0%,8%,0%,28%,0%,0%,43%,9%,0%
c1ccc(Oc2ccc(Nc3ccnc4cc(-c5ccc(CN6CCCCC6)o5)ccc34)cc2)nc1 [GW567143],1%,98.7%,18%,27%,42%,6%,19%,28%,0%,16%,17%,26%,0%,0%,15%,24%,0%,14%,8%,13%
COc1cc(Nc2ccnc3cc(-c4ccncc4)ccc23)cc(OC)c1OC.Cl [GW494610],14%,38%,7%,37%,16%,0%,22%,0%,92.8%,17%,18%,89%,100%,0%,15%,0%,0%,19%,0%,18%
N#Cc1cnc2cc(-c3cnc(CNCCN4CCOCC4)s3)ccc2c1Nc1ccc(Oc2ccccc2)cc1 [GW664114],2%,55%,42%,46%,48%,1%,8%,0%,71%,0%,36%,84%,10%,0%,48%,12%,0%,8%,7%,23%
CSc1ccc(NC2=C(c3ccc(Cl)cc3)C(=O)NC2=O)cc1 [SB-317658],2%,5%,0%,0%,0%,3%,0%,6%,23%,0%,0%,0%,19%,0%,12%,0%,22%,13%,5%,0%
Cl.O=C(Nc1ccc(Oc2ccc3[nH]c(NC(=O)c4ccco4)nc3c2)cc1)Nc1cc(C(F)(F)F)ccc1F [GW683134],87%,98.9%,98.3%,97.4%,1%,0%,6%,0%,16%,16%,24%,42%,24%,0%,32%,78%,0%,15%,0%,0%
CN(c1ccc(F)c(NC(=O)c2cccc(OC(C)(C)C#N)c2Cl)c1)c1ccc2nc(NC(=O)C3CC3)sc2n1,36%,6%,0%,11%,9%,24%,2%,6%,5%,11%,0%,14%,2%,0%,4%,91.9%,0%,0%,0%,17%
CC(C)NCC(Cc1ccccc1)NC(=O)c1cc(Br)c(-c2ccnc3[nH]ccc23)s1.Cl.Cl (centres unmarked) [GSK1383281],0%,75%,64%,52%,0%,32%,2%,58%,79%,53%,22%,0%,0%,0%,1%,33%,0%,2%,6%,0%
Cl.N#CCc1ccc(Nc2nccc(Nc3ccc(Oc4ccccc4)cc3)n2)cc1 [GW639905],0%,0%,39%,34%,29%,6%,10%,11%,36%,40%,72%,36%,23%,0%,15%,0%,0%,24%,0%,0%
Cc1ccc(Nc2ccnc(Nc3ccc(C)c(F)c3)n2)cc1O.Cl [GW582868],0%,0%,50%,35%,0%,11%,8%,0%,12%,31%,74%,29%,12%,0%,10%,0%,0%,48%,0%,17%

# From paper PMC5540273 (PLoS ONE, 2017)
